The target in test [1] is Peroxisome proliferator-activated receptor gamma (Homo sapiens) (UniProt P37231). The test is described as follows: OT_PPARg_PPARgSRC1_1440: Odyssey Thera (OT) 24-hour Protein-Complementation Assay for Peroxisome Proliferator-activated Receptor Gamma/ SRC-1 Co-activator (AID 2283388; active means hit-call score of the fitted dose curve at least 0.9, where 1 is the maximum;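 further: nuclear to cytoplasmic ratio of reconstituted Venus YFP fluorescence in fixed imaged cells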). Put shortly:
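Readout: nuclear-to-cytoplasmic 488 nm fluorescence ratio, ≥350 cells per image, 8 images per well, after 24 h compound exposure of HEK293T expressing PPARg/SRC-1 split-YFP fusions. Activity fitted in positive direction against DMSO.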

A short description of test [2]: CEETOX_H295R_11DCORT: CeeTox H295R High-throughput Steroidogenesis Assay for 11-Deoxycortisol (11DCORT) (AID 2283432).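 On AC50: 11-deoxycortisol secreted into the medium measured by LC-MS/MS.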 Particulars: actives raise or lower the signal. The gist of the method:
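H295R cells; 10 uM forskolin prestim 48 h; compound in 0.1% DMSO 48 h; media extracted with MTBE; 11-deoxycortisol by LC-MS/MS, 7-point standard curve; gain/loss vs DMSO baseline; viability by MTT in same wells.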

The nature of test [3]: CEETOX_H295R_OHPREG: CeeTox H295R High-throughput Steroidogenesis Assay for OH-Pregnenolone (OHPREG) (AID 2283434). Conditions: actives raise or lower the signal. Put shortly: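 Secreted 17alpha-hydroxypregnenolone measured by HPLC-MS/MS after liquid-liquid extraction. Human adrenal H295R cells received 48 h forskolin (10 uM) stimulation before 48 h chemical exposure at 0.1% final DMSO; MTT viability in same wells; bidirectional fit against DMSO.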

Test [4] can be described thus: CEETOX_H295R_OHPROG: CeeTox H295R High-throughput Steroidogenesis Assay for OH-Progesterone (OHPROG) (AID 2283435).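 On AC50: 17alpha-hydroxyprogesterone secreted into medium measured by HPLC-MS/MS.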 Conditions: actives raise or lower the signal. Put shortly: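 Steps: seed H295R cells and adhere overnight; stimulate with 10 uM forskolin for 48 h; replace with chemical-containing medium (0.1% DMSO) for 48 h; extract medium with MTBE; quantify 17alpha-hydroxyprogesterone by reverse-phase C18 HPLC-MS/MS against a 7-point curve.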

Test [5] in a line: CEETOX_H295R_ANDR: CeeTox H295R High-throughput Steroidogenesis Assay for Androstenedione (ANDR) (AID 2283436). Conditions: actives raise or lower the signal. Put shortly: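 Medium from 48 h chemical-treated H295R adrenal cells was extracted with MTBE and androstenedione measured by LC-MS/MS. Activity was fit in both directions relative to DMSO. Cytotoxic concentrations were re-tested after dilution until MTT viability reached ≥70%.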

The nature of test [6]: CEETOX_H295R_CORTIC: CeeTox H295R High-throughput Steroidogenesis Assay for Corticosterone (CORTIC) (AID 2283437). Conditions: actives raise or lower the signal. Put shortly: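 Medium corticosterone was quantified by tandem mass spectrometry following 48 hours of chemical exposure (0.1% DMSO) in human H295R cells previously stimulated 48 hours with 10 uM forskolin. Viability checked by MTT; chemicals diluted and retested when viability fell below 70%.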

The nature of test [7]: CEETOX_H295R_CORTISOL: CeeTox H295R High-throughput Steroidogenesis Assay for Cortisol (AID 2283438). Conditions: actives raise or lower the signal. Put shortly:
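Cortisol synthesis by H295R cells is measured 48 h after chemical dosing, following a 48 h stimulation with 10 uM forskolin. Hormone is extracted and quantified by HPLC-MS/MS, and activity is fitted bidirectionally against the DMSO control.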

Test [8] in a line: CEETOX_H295R_DOC: CeeTox H295R High-throughput Steroidogenesis Assay for DOC (AID 2283439). Conditions: actives raise or lower the signal. Put shortly:
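Steps: seed H295R, adhere overnight; 10 uM forskolin 48 h; replace with chemical medium (0.1% DMSO) 48 h; collect medium, MTBE extraction, HPLC-MS/MS for DOC. Viability then checked by MTT; cytotoxic chemicals diluted until viability ≥70%.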

Test [9] is described as follows: CEETOX_H295R_ESTRADIOL: CeeTox H295R High-throughput Steroidogenesis Assay for Estradiol (AID 2283440).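 Further: estradiol secreted into medium quantified by LC-MS/MS after dansyl derivatisation.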 Particulars: actives raise or lower the signal. Put shortly: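 H295R, 48 h forskolin (10 uM) prestim → 48 h compound, 0.1% DMSO final. Estradiol in medium: MTBE extraction, dansyl chloride derivatization, LC-MS/MS. Fit bidirectional vs DMSO baseline; MTT viability in same wells.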

Test [10] can be described thus: CEETOX_H295R_ESTRONE: CeeTox H295R High-throughput Steroidogenesis Assay for Estrone (AID 2283441).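 Further: human adrenal H295R cells prestimulated with forskolin for two days.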 Particulars: actives raise or lower the signal. Put shortly: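 Estrone secreted into medium quantified by LC-MS/MS after dansyl chloride derivatization, following 48 h chemical exposure (0.1% DMSO final) of forskolin-prestimulated (10 uM, 48 h) H295R cells; gain or loss fitted against DMSO; MTT viability in same wells.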

Active and inactive are the calls of the source. How the source made its calls, unless noted: active means hit-call score of the fitted dose curve at least 0.9, where 1 is the maximum; inactive means score below 0.9.

Chain of Peroxisome proliferator-activated receptor gamma (Homo sapiens) (P37231 whole entry, looked up, the tested form may be a part): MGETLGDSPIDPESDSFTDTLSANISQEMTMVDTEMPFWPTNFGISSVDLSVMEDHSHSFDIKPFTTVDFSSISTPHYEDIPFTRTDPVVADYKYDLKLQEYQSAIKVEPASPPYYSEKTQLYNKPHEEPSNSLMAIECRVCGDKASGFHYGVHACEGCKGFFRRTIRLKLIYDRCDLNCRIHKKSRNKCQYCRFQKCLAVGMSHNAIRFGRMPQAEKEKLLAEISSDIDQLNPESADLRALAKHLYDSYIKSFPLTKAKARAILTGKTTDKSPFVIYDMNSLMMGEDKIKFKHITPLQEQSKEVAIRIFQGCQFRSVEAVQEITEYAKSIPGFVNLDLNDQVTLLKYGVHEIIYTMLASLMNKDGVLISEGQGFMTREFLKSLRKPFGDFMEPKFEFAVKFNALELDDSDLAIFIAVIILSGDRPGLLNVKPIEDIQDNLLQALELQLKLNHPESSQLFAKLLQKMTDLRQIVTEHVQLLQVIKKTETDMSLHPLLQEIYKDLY

Regarding `CCOC(=O)COc1cc(-c2nn(C)c(OC(F)F)c2Cl)c(F)cc1Cl`, the compound was called inactive in [1], in [2], in test [3], in test [4], in [5] and in test [6]. The result in test [7] and in test [8] was inactive.

In the case of `CSc1nc(NC(C)C)nc(NC(C)C)n1`, the outcome in test [1], in test [3], in [4] and in test [9] was inactive. Further, in test [10], the AC50 (usually the concentration giving half of the maximal activity seen) was 2540 nM (active).

On to `CCCCN(CC)c1c([N+](=O)[O-])cc(C(F)(F)F)cc1[N+](=O)[O-]`, for which the call in [1], in test [3], in test [4], in test [6], in [7] and in [8] was inactive.

For `CSc1nnc(C(C)(C)C)c(=O)n1N`, the outcome in [2], in test [3], in test [4], in [6], in test [7] and in test [8] was inactive.

Regarding `CC1(C(=O)Nc2ccc(O)c(Cl)c2Cl)CCCCC1`, the outcome in test [1] was inactive. The AC50 in [3] is 7520 nM (active); in [4] it was 9280 nM (active).

Regarding `C#CCC1=C(C)C(OC(=O)C2C(C=C(C)C)C2(C)C)CC1=O` (stereo not drawn), the compound was classed as inactive in test [1], in test [3] and in [4].

On to `Cc1nn(-c2cc(NS(C)(=O)=O)c(Cl)cc2Cl)c(=O)n1C(F)F`, for which the result in test [1] was inactive.

For the compound `CCOP(=S)(OCC)Oc1ccc([N+](=O)[O-])cc1`, the outcome in [1], in test [3] and in test [6] was inactive. Also, the AC50 in test [2] was 2570 nM (active); in test [4], 390 nM (active); in test [7], 1930 nM (active); in [8] it was 775 nM (active).

For the compound `CC(Oc1cccc(Cl)c1)C(=O)O` (stereo not drawn), the compound was called inactive in test [1].

`CCCSP(=O)(OCC)Oc1ccc(Br)cc1Cl` (stereo not drawn): the outcome in test [1], in test [3] and in [4] was inactive.

For the compound `CC(C1CC1)C(O)(Cn1cncn1)c1ccc(Cl)cc1` (stereo not drawn), the outcome in test [1] was inactive. For the same compound, the AC50 is 4380 nM (active) in test [3] and 3210 nM (active) in test [4].

For `O=C(O)c1cc(Oc2ccc(C(F)(F)F)cc2Cl)ccc1[N+](=O)[O-]`, the outcome in test [1], in test [2], in [3], in test [4], in test [6] and in [7] was inactive. Further, the compound was classed as inactive in test [8].
